p53 PUMA act – re-activators of the mutant p53 pathway. SW480 PUMA-promoter luciferase, p53 mutant reactivation. activation, % at 9.98 µM. 28,000 tested, 1.5% active; in the data active = activation above about 52%; inconclusive = no clear call, values can overlap the other calls
STK33 inh – human STK33 kinase inhibition. Q9BYT3. ADP-Glo luminescence, MBP substrate. inhibition, % at 12.5 µM. 27,000 tested, 0.44% active. AID 2322; in the data active = inhibition above about 20%; inconclusive = no clear call, values can overlap the other calls
Target sequence (Q9BYT3 whole entry, looked up): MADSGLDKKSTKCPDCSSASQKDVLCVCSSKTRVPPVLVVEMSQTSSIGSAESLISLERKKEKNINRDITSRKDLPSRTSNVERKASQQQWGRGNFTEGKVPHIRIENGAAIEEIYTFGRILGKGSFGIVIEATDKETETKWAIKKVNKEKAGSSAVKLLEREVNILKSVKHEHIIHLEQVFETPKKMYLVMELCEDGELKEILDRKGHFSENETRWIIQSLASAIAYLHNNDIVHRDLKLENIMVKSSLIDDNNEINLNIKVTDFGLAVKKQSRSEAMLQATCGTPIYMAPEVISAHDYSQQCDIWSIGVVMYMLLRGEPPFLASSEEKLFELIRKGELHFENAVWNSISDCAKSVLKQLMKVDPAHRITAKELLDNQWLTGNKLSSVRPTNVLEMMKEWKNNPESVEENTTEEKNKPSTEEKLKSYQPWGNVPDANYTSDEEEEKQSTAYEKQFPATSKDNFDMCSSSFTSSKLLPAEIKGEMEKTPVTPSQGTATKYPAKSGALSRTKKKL
ID4 binder – binds human ID4 protein on microarray; P47928; small molecule microarray, Flag-ID4 binding, fluorescence F/B; calls only; 31,000 tested, 1.2% active; call rule not given here;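 note: a binder raises fluorescence above local background on the spot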
Target sequence (P47928 whole entry, looked up): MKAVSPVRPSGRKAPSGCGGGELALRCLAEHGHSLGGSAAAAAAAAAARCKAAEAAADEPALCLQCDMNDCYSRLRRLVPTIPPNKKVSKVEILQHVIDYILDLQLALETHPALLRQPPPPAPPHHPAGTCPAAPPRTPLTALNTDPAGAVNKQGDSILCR
Of the large screens only hits and unclear results are named; the others gave an inactive call. Most compounds without a hit are left out; they make up all but 2.1% or so of the library.

COc1ccc(C2CC(=O)c3ccc(OC)cc3O2)cc1 (stereo unspecified)	p53 PUMA act 97
Cc1ccc(NC(=O)c2cccc(S(=O)(=O)Nc3cccc(C(=O)O)c3)c2)cc1	none
C[C@@H]1CCCCO[C@@H](CN(C)C(=O)NC2CCCCC2)[C@@H](C)CN([C@H](C)CO)C(=O)c2cc(NC(=O)NC3CCCCC3)ccc2O1	none (no result: p53 PUMA act, ID4 binder)
O=C(NCc1ccco1)c1ccccc1NC(=O)C1CC(=O)N(c2ccc(Cl)cc2)C1 (stereo unspecified)	none
C=C(C)C(=O)Nc1ccc(Oc2ccccc2F)nc1	none (no result: STK33 inh)
O=S(=O)(N[C@@H]1CCCN(Cc2ccc(OCCO)cc2)C1)c1ccccc1	none (no result: p53 PUMA act)
COc1cc(CO)ccc1OCC(=O)Nc1ccccc1F	p53 PUMA act 64
COC(=O)CCCCCCC(=O)Nc1ccc(C2OC(CSc3ccccn3)CC(c3ccccc3)O2)cc1 (stereo unspecified)	none (no result: p53 PUMA act)
O=C(COc1ccc(S(=O)(=O)N2CCOCC2)cc1)Nc1ccc(F)c(Cl)c1	none
Cc1cc(C)nc(Nc2n[nH]c(COc3ccccc3)n2)n1	p53 PUMA act inconclusive
O=S(=O)(N[C@@H]1CCCN(Cc2cccc(OCCO)c2)C1)c1ccc(Cl)c(Cl)c1	none (no result: p53 PUMA act, ID4 binder)
C[C@H]1CN([C@@H](C)CO)C(=O)c2cc(NC(=O)C3CC3)ccc2O[C@@H]1CN(C)C(=O)NC1CCCCC1	none (no result: p53 PUMA act, ID4 binder)
O=C(COc1ccc(I)cc1)Nc1cc(C(=O)O)cc(C(=O)O)c1	ID4 binder active
C[C@@H]1CCCCO[C@@H](CN(C)C(=O)Nc2ccccc2)[C@H](C)CN([C@@H](C)CO)C(=O)c2cc(NS(C)(=O)=O)ccc2O1	none (no result: STK33 inh)
OCCCNc1ncnc2oc(-c3ccccc3)c(-c3ccccc3)c12	STK33 inh 32
CC(Oc1ccc(Br)cc1)C(=O)Nc1ccccc1[N+](=O)[O-] (stereo unspecified)	none
CC1CCc2c(sc3nc(SC(C)C(=O)Nc4ccccc4)nc(N)c23)C1 (stereo unspecified)	p53 PUMA act 118
C[C@H](CO)N1C[C@H](C)[C@@H](CN(C)C(=O)Nc2ccc(C(F)(F)F)cc2)Oc2ccc(NS(=O)(=O)c3ccccc3)cc2C1=O	none (no result: STK33 inh)
COC(=O)c1ccccc1NC(=O)c1cccc(NC(=O)COc2ccccc2)c1C	none
CNC[C@H]1Oc2ccc(NC(=O)Cc3ccccc3)cc2CC(=O)N([C@H](C)CO)C[C@@H]1C	ID4 binder active (no result: STK33 inh)
Cc1ccc(OCC(=O)Nc2ccc(C)cc2[N+](=O)[O-])c(C)c1	p53 PUMA act 89
C[C@H](CO)N1C[C@H](C)[C@@H](CN(C)CC2CCCCC2)Oc2ccc(N(C)C)cc2CC1=O	none (no result: STK33 inh)
CC(Oc1ccccc1F)C(=O)Nc1ccccc1[N+](=O)[O-] (stereo unspecified)	p53 PUMA act 57
O=C(NCc1ccccn1)c1cc2nc(-c3ccccc3)cc(-c3ccccc3)n2n1	none
COc1ccc(C(=O)CSc2n[nH]c(-c3ccccc3)n2)cc1OC	none
Cc1ccc(NC(=O)COc2ccc(Br)cc2Cl)c([N+](=O)[O-])c1	p53 PUMA act 82
C[C@@H]1CN([C@@H](C)CO)C(=O)CCCn2cc(nn2)CO[C@H]1CN(C)C(=O)NC1CCCCC1	none (no result: p53 PUMA act, ID4 binder)
Cc1ccc(NC(=O)COc2ccc(Cl)cc2Br)c([N+](=O)[O-])c1	none
O=C(CN1C(=O)S/C(=C\C=C\c2ccccc2)C1=O)Nc1cccc(O)c1	p53 PUMA act 59 (no result: STK33 inh)
COCCNC(=S)N1CCN(Cc2ccco2)CC1	ID4 binder active
O=C1Nc2ccccc2-c2nc3ccccc3c(=O)n2-c2c(O)cccc21	none (no result: ID4 binder)
COC(=O)C(Cc1c[nH]c2ccccc12)NC(=O)C(NC(=O)C(C)NC(=O)/C=C/C(=O)O)C(C)c1c[nH]c2ccccc12 (stereo unspecified)	STK33 inh 154 (no result: p53 PUMA act)
CC(=O)Oc1ccc(NC(=O)COc2cccc(C)c2C)c(C(=O)O)c1	none
C[C@H](CO)N1C[C@H](C)[C@H](CN(C)S(=O)(=O)c2ccc(F)cc2)Oc2ncc(Br)cc2C1=O	none
Cc1noc(C)c1NC(=O)Nc1cccc2c1O[C@H](CN(C)Cc1ccc(C(=O)O)cc1)[C@@H](C)CN([C@H](C)CO)C2=O	none
Cc1cc(O)c2c(c1)C(=O)c1cccc(O)c1C2=O	none (no result: p53 PUMA act)
COC(=O)c1c(NC(=O)C2C3C=CC(C3)C2C(=O)O)sc(C)c1C (stereo unspecified)	none
CCOc1ccccc1Nc1nc(N)nc(CSc2nccc(C)n2)n1	none
Cc1nc(SCC(=O)c2cccc([N+](=O)[O-])c2)nc2c1CCCC2	none
CCn1nnc(NC(=O)COc2ccc(Cl)cc2C)n1	none
OCc1cc2c([nH]c3ccccc32)c(C(O)CO)n1 (stereo unspecified)	none
CNC[C@@H]1Oc2ccc(NC(=O)Cc3ccccc3)cc2CC(=O)N([C@H](C)CO)C[C@@H]1C	none
C[C@H]1CN([C@@H](C)CO)C(=O)c2cc(C#Cc3cccnc3)cnc2O[C@@H]1CN(C)S(=O)(=O)c1ccccc1F	none (no result: STK33 inh)
CN(C)c1nc(N)nc(CSc2ncc(Cl)cc2Cl)n1	p53 PUMA act 62
O=C(COc1ccc(Br)cc1Cl)Nc1ccccc1[N+](=O)[O-]	none
CNC[C@H]1Oc2ccc(NC(=O)Cc3cn(C)c4ccccc34)cc2CC(=O)N([C@@H](C)CO)C[C@H]1C	ID4 binder active (no result: STK33 inh)
CCOc1ccc2nc(NCCCO)[nH]c2c1	none
COC(=O)c1ccccc1NC(=O)NCc1ccc(C(=O)O)cc1	ID4 binder active
COc1cc(CO)ccc1OCC(=O)Nc1ccc(C)cc1	none
O=S(=O)(N[C@@H]1CCCN(Cc2cccc(OCCO)c2)C1)c1cc(Cl)ccc1Cl	ID4 binder active (no result: p53 PUMA act)
O=C(c1ccc([N+](=O)[O-])cc1)N(Cc1cc2ccccc2[nH]c1=O)c1ccccc1	ID4 binder active
Cc1ccc(N(Cc2cc3ccccc3[nH]c2=O)C(=O)c2cccnc2)cc1	none
COC(=O)c1ccccc1NC(=O)CNC(=O)c1ccccc1	none
COc1ccc(CNC(=O)C[C@H]2CC[C@@H](NC(=O)CN(C)C)[C@@H](CO)O2)cc1	none (no result: p53 PUMA act, STK33 inh)
C[C@H]1CN([C@@H](C)CO)C(=O)c2cc(NC(=O)Cn3cnnn3)ccc2O[C@H]1CN(C)S(=O)(=O)c1ccccc1	none (no result: p53 PUMA act, ID4 binder)
CN(C)c1nc(N)nc(CSc2nnnn2C)n1	none
O=C(NC(Cc1ccc(F)cc1)C(=O)O)c1ccccc1 (stereo unspecified)	none
COCCNC(=O)c1ccccc1NC(=O)Nc1ccc(Cl)cc1	p53 PUMA act 61
C=C1CC[C@@H]2C(C)(C)C[C@@H](O)C[C@@]2(C)[C@@H]1CC/C(=C/C(=O)OC)COC(C)=O	none (no result: ID4 binder)
CC(=O)CCc1ccc(Oc2ccc(C(F)(F)F)cn2)cc1	p53 PUMA act 65
CCc1cccc(C)c1NC(=O)CSc1nc2sc3c(c2c(=O)n1C)CCC(C)C3 (stereo unspecified)	none
COc1ccccc1Nc1nc(N)nc(CSc2ncccn2)n1	p53 PUMA act 86
Cn1c(=O)[nH]c(=O)c2c1ncn2CCNCc1ccco1	ID4 binder active
C[C@H]1CN([C@@H](C)CO)C(=O)c2cc(NC(=O)Nc3ccc(F)cc3)ccc2O[C@H]1CN(C)S(=O)(=O)c1cccs1	none
OCCCNc1ncnc2scc(-c3ccccc3)c12	none
CNC[C@@H]1Oc2ccc(NS(=O)(=O)c3ccc(OC)cc3)cc2CC(=O)N([C@H](C)CO)C[C@@H]1C	none (no result: p53 PUMA act, ID4 binder)
O=C(NC(Cc1ccc(O)cc1)C(=O)O)c1ccccc1 (stereo unspecified)	ID4 binder active
CCn1c(SCC(=O)Nc2cc(C)c(Cl)cc2OC)nnc1-c1cnccn1	none
